# Assay results as given in PubChem BioAssay (NCATS).
# Assay: qHTS profiling for inhibitors of Plasmodium falciparum (DD2) proliferation (AID 743323)
# Conditions: lower = more inhibition; at 28.7 µM (top of the series) unless noted
# Summary of the method: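 P. falciparum Dd2-infected erythrocytes (0.3% parasitemia, 2.5% hematocrit) exposed 72 h at 37 C, 5% CO2. Lysis with SYBR Green, overnight at room temperature, fluorescence 485/535 nm; normalized to 0.29 uM artemisinin and DMSO.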
row,Compound,"activity, percent of control [%]"
1,CSc1cccc(NC(=O)CC[C@H]2O[C@@H]3O[C@]4(C)CC[C@H]5[C@H](C)CC[C@@H]([C@@H]2C)[C@@]35OO4)c1,0.0476
2,O=C1C(=O)c2ccccc2C(O)=C1C1CCC2(CC1)OOC1(O2)C2CC3CC(C2)CC1C3 (configuration not stated),-0.0523
3,C[C@@H]1[C@@H](CC(C[C@H]2O[C@@H]3O[C@]4(C)CC[C@@H]5[C@H](C)CC[C@@H]([C@H]2C)[C@@]35OO4)C(=O)NCc2ccc(F)cc2)O[C@@H]2O[C@]3(C)CC[C@H]4[C@H](C)CC[C@@H]1[C@@]24OO3 (some centres not stated),0.0214
4,C[C@H]1[C@@H](CCC(=O)Nc2ccc(F)cc2)O[C@@H]2O[C@]3(C)CC[C@@H]4[C@H](C)CC[C@@H]1[C@@]24OO3,0.199
5,CCCCN(CCCC)CCC(OC(=O)O[C@H]1CCC[C@]2(C1)OOC1(O2)C2CC3CC(C2)CC1C3)c1cc2c(Cl)cc(Cl)cc2c2cc(C(F)(F)F)ccc12 (some centres not stated),0.194
6,CCCCN(CCCC)CCC(OC(=O)O[C@@H]1CCC[C@]2(C1)OOC1(O2)C2CC3CC(C2)CC1C3)c1cc2c(Cl)cc(Cl)cc2c2cc(C(F)(F)F)ccc12 (some centres not stated),0.0994

# Assay: qHTS profiling for inhibitors of Plasmodium falciparum (HB3) proliferation (AID 743324);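 further: 100% = DMSO vehicle wells and 0% = artemisinin-treated control wells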
# Conditions: Plasmodium falciparum HB3 blood-stage proliferation; at 28.7 µM (top of the series) unless noted
# Summary of the method: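 P. falciparum HB3 grown in erythrocytes (0.3% parasitemia, 2.5% hematocrit final) with compound for 72 h at 37 C, 5% CO2. Parasite DNA detected by SYBR Green after saponin/triton lysis overnight; normalized to 0.29 uM artemisinin and DMSO.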
row,Compound,"remaining proliferation (% of control), lower = more inhibition [%]"
1,CSc1cccc(NC(=O)CC[C@H]2O[C@@H]3O[C@]4(C)CC[C@H]5[C@H](C)CC[C@@H]([C@@H]2C)[C@@]35OO4)c1,0.997
2,O=C1C(=O)c2ccccc2C(O)=C1C1CCC2(CC1)OOC1(O2)C2CC3CC(C2)CC1C3 (configuration not stated),0.423
3,C[C@@H]1[C@@H](CC(C[C@H]2O[C@@H]3O[C@]4(C)CC[C@@H]5[C@H](C)CC[C@@H]([C@H]2C)[C@@]35OO4)C(=O)NCc2ccc(F)cc2)O[C@@H]2O[C@]3(C)CC[C@H]4[C@H](C)CC[C@@H]1[C@@]24OO3 (some centres not stated),0.676
4,C[C@H]1[C@@H](CCC(=O)Nc2ccc(F)cc2)O[C@@H]2O[C@]3(C)CC[C@@H]4[C@H](C)CC[C@@H]1[C@@]24OO3,0.121
5,CCCCN(CCCC)CCC(OC(=O)O[C@H]1CCC[C@]2(C1)OOC1(O2)C2CC3CC(C2)CC1C3)c1cc2c(Cl)cc(Cl)cc2c2cc(C(F)(F)F)ccc12 (some centres not stated),0.0614
6,CCCCN(CCCC)CCC(OC(=O)O[C@@H]1CCC[C@]2(C1)OOC1(O2)C2CC3CC(C2)CC1C3)c1cc2c(Cl)cc(Cl)cc2c2cc(C(F)(F)F)ccc12 (some centres not stated),0.359
